Source: PubChem BioAssay AID1159580 (chemical genetic matrix, 2015)
In all, about 5,500 compounds went through this assay and about 2,000 (36%) were called active. Inconclusive results (about 18%) are left out. Rule as the data show it: active = normalized growth mostly below about 0.91 (no sharp cut-off); inconclusive = no clear call, values can overlap the other calls; inactive = mostly above about 0.92. The list shows a part of the results.

Assay: chemical genetic growth profiling, strain panel (AID 1159580);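 also: tested at 20 µM; growth read once vehicle control cultures reached saturation at 30 °C; 1 = growth at the plate median or of vehicle wells; lower values mean less growth of the strain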
Details: growth OD

Measured: normalized growth

COC(=O)c1c(C)cc(OC(=O)c2c(C)c(Cl)c(O)c(C=O)c2O)c(C)c1O
inactive: S. cerevisiae deletion strains, locus YAL013W, strain DEP1, hits give low values 1 | S. cerevisiae deletion strains, locus YBR021W, strain FUR4, hits give low values 1 | S. cerevisiae deletion strains, locus YBR229C, strain ROT2, hits give low values 1 | S. cerevisiae deletion strains, locus YCL029C, strain bik1, hits give low values 0.985 | S. cerevisiae deletion strains, locus YDL035C, strain GPR1, hits give low values 1.01 | S. cerevisiae deletion strains, locus YDL074C, strain BRE1, hits give low values 1 | S. cerevisiae deletion strains, locus YDL101C, strain DUN1, hits give low values 0.978 | S. cerevisiae deletion strains, locus YDL134C, strain PPH21, hits give low values 0.994 | S. cerevisiae deletion strains, locus YDL185W, strain tfp1, hits give low values 0.963 | S. cerevisiae deletion strains, locus YDL192W, strain arf1, hits give low values 0.993 | S. cerevisiae deletion strains, locus YDR101C, strain arx1, hits give low values 0.995 | S. cerevisiae deletion strains, locus YDR150W, strain NUM1, hits give low values 0.984 | S. cerevisiae deletion strains, locus YDR162C, strain NBP2, hits give low values 0.997 | S. cerevisiae deletion strains, locus YDR318W, strain mcm21, hits give low values 0.99 | S. cerevisiae deletion strains, locus YDR388W, hits give low values 0.985 | S. cerevisiae deletion strains, locus YDR502C, strain sam2, hits give low values 0.984 | S. cerevisiae deletion strains, locus YEL061C, strain CIN8, hits give low values 0.99 | S. cerevisiae deletion strains, locus YER110C, hits give low values 0.989 | S. cerevisiae deletion strains, locus YER155C, strain BEM2, hits give low values 1 | S. cerevisiae deletion strains, locus YER167W, strain BCK2, hits give low values 1 | S. cerevisiae deletion strains, locus YGL078C, strain dbp3, hits give low values 0.984 | S. cerevisiae deletion strains, locus YGL086W, strain mad1, hits give low values 0.993 | S. cerevisiae deletion strains, locus YGL248W, strain PDE1, hits give low values 0.979 | S. cerevisiae deletion strains, locus YGR078C, strain PAC10, hits give low values 0.988 | S. cerevisiae deletion strains, locus YGR135W, strain pre9, hits give low values 0.982 | S. cerevisiae deletion strains, locus YGR229C, strain SMI1, hits give low values 0.971 | S. cerevisiae deletion strains, locus YGR252W, strain gcn5, hits give low values 1 | S. cerevisiae deletion strains, locus YHR030C, strain SLT2, hits give low values 0.993 | S. cerevisiae deletion strains, locus YHR079C, strain IRE1 (second series), hits give low values 0.987 | S. cerevisiae deletion strains, locus YHR094C, strain hxt1, hits give low values 0.987 | S. cerevisiae deletion strains, locus YHR129C, strain ARP1, hits give low values 1 | S. cerevisiae deletion strains, locus YHR200W, strain rpn10, hits give low values 0.985 | S. cerevisiae deletion strains, locus YIL066C, strain RNR3, hits give low values 0.973 | S. cerevisiae deletion strains, locus YIL073C, strain SPO22, hits give low values 0.906 | S. cerevisiae deletion strains, locus YIL125W, strain kgd1, hits give low values 1 | S. cerevisiae deletion strains, locus YIR030C, strain dcg1, hits give low values 0.983 | S. cerevisiae deletion strains, locus YJL095W, strain BCK1, hits give low values 1.01 | S. cerevisiae deletion strains, locus YJL134W, strain LCB3, hits give low values 0.989 | S. cerevisiae deletion strains, locus YJL168C, strain set2, hits give low values 0.992 | S. cerevisiae deletion strains, locus YJL187C, strain SWE1 (second series), hits give low values 0.983 | S. cerevisiae deletion strains, locus YJR043C, strain POL32, hits give low values 1 | S. cerevisiae deletion strains, locus YJR075W, strain HOC1, hits give low values 1 | S. cerevisiae deletion strains, locus YKL009W, strain mrt4, hits give low values 0.984 | S. cerevisiae deletion strains, locus YKL068W, hits give low values 0.984 | S. cerevisiae deletion strains, locus YKL085W, strain MDH1 (second series), hits give low values 0.996 | S. cerevisiae deletion strains, locus YKL085W, strain MDH1, hits give low values 0.996 | S. cerevisiae deletion strains, locus YKL190W, strain CNB1, hits give low values 0.992 | S. cerevisiae deletion strains, locus YKR001C, strain vps1, hits give low values 0.989 | S. cerevisiae deletion strains, locus YLR039C, strain RIC1, hits give low values 1 | S. cerevisiae deletion strains, locus YLR058C, strain SHM2, hits give low values 0.988 | S. cerevisiae deletion strains, locus YLR102C, strain apc9, hits give low values 0.982 | S. cerevisiae deletion strains, locus YLR262C, strain YPT6, hits give low values 0.968 | S. cerevisiae deletion strains, locus YLR268W, strain sec22, hits give low values 0.972 | S. cerevisiae deletion strains, locus YLR330W, strain CHS5, hits give low values 0.993 | S. cerevisiae deletion strains, locus YLR342W, strain FKS1 (second series), hits give low values 0.979 | S. cerevisiae deletion strains, locus YLR371W, strain rom2, hits give low values 0.98 | S. cerevisiae deletion strains, locus YLR418C, strain cdc73, hits give low values 1 | S. cerevisiae deletion strains, locus YML016C, strain PPZ1, hits give low values 0.992 | S. cerevisiae deletion strains, locus YML032C, strain rad52, hits give low values 0.981 | S. cerevisiae deletion strains, locus YML124C, strain tub3, hits give low values 0.985 | S. cerevisiae deletion strains, locus YMR078C, strain ctf18, hits give low values 0.981 | S. cerevisiae deletion strains, locus YMR223W, strain ubp8, hits give low values 0.979 | S. cerevisiae deletion strains, locus YMR263W, strain SAP30, hits give low values 0.971 | S. cerevisiae deletion strains, locus YMR307W, strain GAS1, hits give low values 0.972 | S. cerevisiae deletion strains, locus YNL067W, strain RPL9B, hits give low values 0.995 | S. cerevisiae deletion strains, locus YNL128W, strain TEP1, hits give low values 0.998 | S. cerevisiae deletion strains, locus YNL153C, strain GIM3, hits give low values 0.986 | S. cerevisiae deletion strains, locus YNL233W, strain BNI4, hits give low values 0.989 | S. cerevisiae deletion strains, locus YNL250W, strain rad50, hits give low values 0.997 | S. cerevisiae deletion strains, locus YNL271C, strain bni1, hits give low values 0.996 | S. cerevisiae deletion strains, locus YNL298W, strain CLA4, hits give low values 0.98 | S. cerevisiae deletion strains, locus YNL307C, strain MCK1, hits give low values 0.98 | S. cerevisiae deletion strains, locus YNL322C, strain KRE1, hits give low values 1 | S. cerevisiae deletion strains, locus YNR052C, strain pop2, hits give low values 0.979 | S. cerevisiae deletion strains, locus YOL006C, strain TOP1, hits give low values 1.03 | S. cerevisiae deletion strains, locus YOL012C, strain htz1 0.881 | S. cerevisiae deletion strains, locus YOL147C, strain pex11, hits give low values 0.981 | S. cerevisiae deletion strains, locus YOR061W, strain CKA2, hits give low values 0.999 | S. cerevisiae deletion strains, locus YOR069W, strain VPS5, hits give low values 0.986 | S. cerevisiae deletion strains, locus YOR136W, strain idh2, hits give low values 0.993 | S. cerevisiae deletion strains, locus YOR144C, strain elg1, hits give low values 0.978 | S. cerevisiae deletion strains, locus YOR184W, strain ser1, hits give low values 0.976 | S. cerevisiae deletion strains, locus YOR316C, strain cot1, hits give low values 0.996 | S. cerevisiae deletion strains, locus YPL055C, strain LGE1, hits give low values 0.984 | S. cerevisiae deletion strains, locus YPL241C, strain CIN2, hits give low values 0.989 | S. cerevisiae deletion strains, locus YPR119W, strain clb2, hits give low values 0.975 | S. cerevisiae deletion strains, locus YPR141C, strain kar3, hits give low values 0.986 | S. cerevisiae deletion strains, locus YPR163C, strain tif3, hits give low values 0.977 | S. cerevisiae deletion strains, locus YPR167C, strain met16, hits give low values 0.993 | S. cerevisiae deletion strains, strain wtn01, hits give low values 0.975 | S. cerevisiae strains, strain wild type, hits give low values 1.01
